# Records with an inconclusive call do not appear. The source made the active and inactive calls. Calls follow the shape of the dose curve; as a rule, active = well fitted inhibition curve with a large enough effect in the repeat runs; inconclusive = weak or mixed curves; inactive = no such curve, though single readings can be large or run the other way.
# Target: Cytochrome P450 2D6 (Homo sapiens) (UniProt P10635)
# Assay: Cytochrome P450 Family 2 Subfamily D Member 6 (CYP2D6) small molecule antagonists: luciferase reporter qHTS assay (AID 1671196); also: nearly all actives have a fitted effect of over 50% in size
# Conditions: P450-Glo CYP2D6 enzyme assay, luciferin luminescence, 1 h; series mostly up to 115 µM; activity change, negative = inhibition: at the top concentration
# Excerpt: U.S. Tox21 Program National Center for Advancing Translational Sciences [NCATS] U.S. Environmental Protection Agency [EPA] National Institutes of Environmental Health Sciences [NIEHS] National Toxicology Program [NTP] U.S. Food and Drug Administration [FDA] Tox21 Assay Overview: Cytochrome P450 (CYP) enzymes are membrane-bound hemeproteins that play a key role in metabolism of drugs and xenobiotics. Evaluation of the effect of chemicals on CYP isozymes is useful to minimize the adverse drug reactions and toxicities in drug development process. Tox21 chemicals were tested for their effect on CYP enzyme activities by using P450-Glo (TM) screening systems (Promega Corporation, Madison, WI). These systems provide a luminescent method containing proluciferin substrates and are converted to luciferin products by CYP isozymes. The luciferin products formed are detected with a luciferin detection reagent, and the amount of light produced is proportional to CYP activity. P450-Glo (TM) CYP2D6 screening system (Catalog. No. V9890) was used to detect the compounds that interfere in CYP2D6 activity.
# Tox21 Assay Protocol Summary: Two ul of enzyme-substrate mix was dispensed into medium binding white/solid 1536-well plates (Greiner Bio-One North America Inc., Monroe, NC) using a BioRaptr Flying Reagent Dispenser (FRD, Beckman Coulter, Brea, CA). […] The assay plates were incubated at room temperature for 10 min. Then 2 ul of NADPH regeneration solution was added to each well of the assay plates using an FRD and incubated at room temperature for 1 h. The reaction was stopped by adding 4 ul of detection reagent using an FRD and after 20 min incubation at room temperature the luminescence signal was measured using a ViewLux plate reader (Perkin Elmer, Shelton, CT). Data were expressed as relative luminescence units.
# % is scaled to controls: 0 for no effect and ±100 for the full control effect; potency is read from the fitted curve at half-maximal effect.
# Chain of Cytochrome P450 2D6 (Homo sapiens) (P10635 whole entry, looked up): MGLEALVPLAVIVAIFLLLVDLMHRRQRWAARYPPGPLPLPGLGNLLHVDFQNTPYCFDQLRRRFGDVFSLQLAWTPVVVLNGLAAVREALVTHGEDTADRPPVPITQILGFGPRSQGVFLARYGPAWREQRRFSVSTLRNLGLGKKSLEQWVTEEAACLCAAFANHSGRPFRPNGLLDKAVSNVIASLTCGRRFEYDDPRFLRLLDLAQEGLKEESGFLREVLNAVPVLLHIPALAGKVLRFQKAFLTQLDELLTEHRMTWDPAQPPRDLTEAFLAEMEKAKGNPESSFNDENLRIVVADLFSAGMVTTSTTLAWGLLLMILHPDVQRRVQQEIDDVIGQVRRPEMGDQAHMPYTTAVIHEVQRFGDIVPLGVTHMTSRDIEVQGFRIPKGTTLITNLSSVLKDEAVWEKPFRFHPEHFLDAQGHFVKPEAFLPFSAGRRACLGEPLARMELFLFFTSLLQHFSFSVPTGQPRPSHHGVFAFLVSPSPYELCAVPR
SMILES,"activity change, negative = inhibition",Potency
COc1cc([N+](=O)[O-])ccc1N,-15.7% (inactive),
CC(=O)OCCCc1ccccc1,-42.1% (inactive),
C=C[Si](C)(C)O[Si](C)(C)C=C,2.05% (inactive),
CCCCCCCCCCCCCC(=O)OC,3.51% (inactive),
C=CCOCC(O)CCl (stereo not given),1.61% (inactive),
C=C(C)C(=O)OCCCCCCOC(=O)C(=C)C,-1.76% (inactive),
COc1ccc(N=Nc2cc(C)c(N=Nc3ccc(S(=O)(=O)O)cc3)cc2OC)cc1,-12.9% (inactive),
CCC(CO)CO,-15.6% (inactive),
Cc1ccccc1C(=O)N1CC/C(=N\OS(=O)(=O)O)c2ccc(Cl)cc21,-5.97% [at 53 µM] (inactive),
CCCCCCCCCCCCC,-8.66% (inactive),
C[N+](C)(C)CC(O)CCl (stereo not given),-4.16% (inactive),
CC(Cl)COP(=O)(OCC(C)Cl)OCC(C)Cl (stereo not given),-21.8% (inactive),
O=S(=O)(O)SSS(=O)(=O)O,-20.9% (inactive),
CCC1COC(=O)O1 (stereo not given),-4.48% (inactive),
CCCOC(=O)CCCCC(=O)OCCC,-4.25% (inactive),
Nc1c(NC/C=C\COc2cc(CN3CCCCC3)ccn2)c(=O)c1=O,,12 µM (active)
Cc1cc(C)cc([N+](=O)[O-])c1,-5.42% (inactive),
C1=C\CC/C=C\CC/1,-14.9% (inactive),
CCOC(=O)C(C)(C)C,0.543% (inactive),
O=C(O)/C=C/c1ccccc1,,39.9 µM (active)

SMILES,"activity change, negative = inhibition",Potency
CCCCC(=O)N(C)C,-1.03% (inactive),
Nc1ccc(C(=O)OCC(O)CO)cc1 (stereo not given),1.21% [at 53 µM] (inactive),
CCCCOC(=O)C(=O)OCCCC,1.46% (inactive),
NS(=O)(=O)c1cc2c(cc1Cl)NC(C(Cl)Cl)NS2(=O)=O (stereo not given),-21.3% [at 53 µM] (inactive),
CCCCCCCCC(=O)OCC,-1.73% (inactive),
CC(C)COC(=O)CCCCC(=O)OCC(C)C,-0.784% (inactive),
NCCc1ccn[nH]1,-10.3% [at 53 µM] (inactive),
CCCOCCOCCOCCO,-19.5% (inactive),
CC(=O)OC[C@H]1O[C@@H](OC(C)=O)[C@H](OC(C)=O)[C@@H]1OC(C)=O,-4% [at 53 µM] (inactive),
CCc1nccnc1C,-5.84% (inactive),
CC(CC(=O)O)CC(C)(C)C (stereo not given),-18.6% (inactive),
O=C1c2ccccc2-c2ccccc21,-9.61% (inactive),
CCCCCC1Nc2cc(C(F)(F)F)c(S(N)(=O)=O)cc2S(=O)(=O)N1 (stereo not given),,13.8 µM (active)
O=C1OC(=O)c2ccccc21,-4.25% (inactive),
CCNC(=O)NCCCOc1cccc(CN2CCCCC2)c1,,13.8 µM (active)
CCCCCCCC/C=C\CCCCCCCC(=O)OC[C@@H](O)[C@H]1OC[C@H](O)[C@H]1O,-14.6% (inactive),
CC(C)CCCCCCOC(=O)C1CCCCC1C(=O)OCCCCCCC(C)C (stereo not given),-11.4% (inactive),
CCC1Nc2cc(Cl)c(S(N)(=O)=O)cc2S(=O)(=O)N1 (stereo not given),-1.85% [at 53 µM] (inactive),
Cc1ccc(C(=O)C(=O)O)cc1C,-20.3% [at 53 µM] (inactive),
CO[Si](CCCCl)(OC)OC,,31.2 µM (active)
